# From PubChem BioAssay AID651820 (National Center for Advancing Translational Sciences (NCATS), 2012)
# “And” between values parts separate entries of the source, which are not always exact repeats. Equal values may be shown once. Screen size: about 340,000 compounds; about 12,000 (3.5%) were called active. Another 18% or so got no clear call; they are omitted. This is one part of a sample in which actives are shown more often than they occur. Calls come from the whole dose curve; as a rule, active = well fitted inhibition curve with a large enough effect; inconclusive = small, poorly fitted or top-dose-only effect, or another doubt; inactive = no such curve, though single readings can be large or run the other way. More than one record can exist for a structure, and the calls need not agree.
# Assay: qHTS Assay for Inhibitors of Hepatitis C Virus (HCV)
# Details: Huh7.5.1 HCVcc-Cre infection, luciferase reporter, 44 h; series mostly up to 41.8 µM; activity change, negative = inhibition: at the top concentration
# Text: Hepatitis C virus (HCV) infects about 200 million people in the world. Many infected people progress to chronic liver disease including cirrhosis with a risk of developing liver cancer. To date, there is no effective vaccine for hepatitis C. Current therapy based on interferon is only effective in about half of the patients and is associated with significant adverse effects. The fraction of people with HCV who can complete a successful treatment is estimated to be no more than 10 percent. Recent development of direct-acting antivirals against HCV, such as protease and polymerase inhibitors, is promising but still requires combination with peginterferon and ribavirin for maximal efficacy. In addition, these agents are associated with high rate of resistance and many have significant side effects. Due to the lack of a culture system for infectious HCV, the search for new HCV drugs has been greatly hampered. […] High-throughput screening (HTS) with an infectious HCV system would cover the complete spectrum of potentially druggable targets in all stages of HCV lifecycle, and would have more biological relevance than other cell-based assays. Moreover, targeting several key processes in the viral life cycle may not only increase antiviral efficacy; more importantly, it may also reduce the capacity of the virus to develop resistance to the compound. The goal of this project is to identify novel HCV inhibitors as new therapies for hepatitis C, using a highly sensitive and specific assay platform which is based on a HCV infectious cell culture system established in the laboratory and adapted for high-throughput HCV drug screen. NIH Chemical Genomics Center [NCGC] NIH Molecular Libraries Probe Centers Network [MLPCN] MLPCN Grant: MH095511 Assay Submitter (PI): Jake Liang, NIDDK
# The assay will start with plating 1,000 cells/well in 3 µL volume and culture for 4 h. Then 23 nL of compounds from the library collection will be added to each well, followed by adding 2.5 µL of HCVcc-Cre virus (~ 0.5 moi) and further cultured for 44 h before the luciferase assay. A volume of 4.5 µL luciferase substrates will be added to each well and the plates will be incubated at room temperature for 15 min. and then read for 15 sec. for the luciferase activity
# % is set by controls: 0 for no effect and ±100 for the full control effect.
Compound,Potency,"activity change, negative = inhibition"
Cc1cc(C(=O)Nc2ccc(C)c(S(=O)(=O)N3CCOCC3)c2)c2ccccc2n1,11.2 µM (active),–
CCN(CC)C(=O)[C@H]1C[C@H](CC(=O)NCC23CC4CC(CC(C4)C2)C3)C(=O)N2CCc3c([nH]c4cc(CCC(=O)N(C)C)ccc34)[C@]12C,–,-5.73% [at 8.37 µM] (inactive)
COC(=O)[C@@]1(C)[C@H]2C(=O)N(Cc3ccccc3)C(=O)[C@H]2[C@H]2CN=C(SCC3CC3)N21,–,-7.38% [at 8.37 µM] (inactive)
O=C1c2ccccc2C2=Nc3ccccc3SC(c3ccccc3F)C12 (stereo not drawn),5.01 µM (active),–
COc1cccc2sc(N(CCCN(C)C)C(=O)C(c3ccccc3)c3ccccc3)nc12,12.6 µM (active),–
Cc1ccc(OC(=O)c2cc3ccccc3o2)cc1,–,4.88% (inactive)
O=C(O)c1ccc(Cn2c(=S)[nH]c3cc(Cl)ccc3c2=O)cc1,–,5.79% (inactive)
CCOC(=O)CCCN1CC(O)=C(c2nc3ccccc3s2)C1=N,–,-7.47% (inactive)
Cc1ccc(C)c(OCC(=O)N2CCN(C(=O)c3ccco3)CC2)c1,–,-2.2% (inactive)
COc1ccc(C(CNC(=O)c2ccc(NS(=O)(=O)c3ccc(F)c(C)c3)cc2)N(C)C)cc1 (stereo not drawn),–,-7.07% (inactive)
CCCCc1ccc(NC(=O)CN2C(=O)NC(Cc3ccccc3)C2=O)cc1 (stereo not drawn),–,-11.5% (inactive)
CN(C)CCCCCN(C)Cc1cc2ccccc2o1,3.16 µM (active),–
c1ccc2c(CNn3cnnc3)cccc2c1,–,0.47% (inactive)
O=C(Cc1ccc(Cl)cc1)c1ccccc1,–,4.62% (inactive)
O=C(Nc1ccc(F)cc1)C(=O)c1cn(CC(=O)N2CCOCC2)c2ccccc12,–,2.94% (inactive)
C/C(CC(=O)Nc1ccc(N(C)C)cc1)=N\NC(=O)c1ccccc1F,–,1.05% (inactive)
CN(C)S(=O)(=O)c1cccc(NC(=O)COC(=O)c2cc(=O)[nH]c(=O)[nH]2)c1,–,16.2% (inactive)
Cc1ccc(S(=O)(=O)n2oc(=O)c(C3CCCCC3)c2N)cc1,–,-14.1% (inactive)
CN1C(c2ccc(F)cc2)=CS/C1=C(/C#N)c1nnc2n1-c1ccccc1SC2,–,6.19% (inactive)
Cc1cc(C)cc(OCC(=O)OCC(=O)NC2CCCC2)c1,–,21.1% (inactive)
C/C(=N\NC(=O)c1ccccc1F)c1ccccn1,11.2 µM (active),–
CN(C)c1ccc(/C=N/Nc2cc(N3CCOCC3)nc(N3CCOCC3)n2)cc1,3.98 µM (active),–
Cc1ccc(C)c(NC(=O)COC(=O)c2nn(C)c(=O)c3ccccc23)c1,–,22.1% (inactive)
Cc1cc(Nc2ccccc2)n(C(=O)c2ccc(N)cc2)n1,12.6 µM (active),–
O=C(NNC(=O)c1cc(S(=O)(=O)N2CCCCC2)ccc1Cl)c1ccccc1O,–,-11.9% (inactive)
CCn1nc(C(=O)NNS(=O)(=O)c2cc(/C=C/C(=O)O)cc(OC)c2OC)c2ccccc2c1=O,–,-16.4% (inactive)

Compound,Potency,"activity change, negative = inhibition"
Cc1nn(C)cc1/C=C1\CCC/C(=C\c2cn(C)nc2C)C1=O,10 µM (active),–
COc1cc(C2C(C(=O)c3cccs3)=C(O)C(=O)N2CCN2CCOCC2)ccc1OCCC(C)C (stereo not drawn),–,3.65% (inactive)
CCCN(CC(=O)Nc1ccccc1C)C(=O)c1ccc(OCC(=O)N2CCOCC2)c(OCC)c1,–,-8.77% (inactive)
CC1C(C)N(C(=O)CCl)c2ccccc2N1C(=O)CCl (stereo not drawn),4.47 µM (active),–
CCOc1ccc2ccccc2c1/C=N/NC(=O)c1c(C)cc(C)[nH]c1=O,–,-20.3% (inactive)
COc1ccc(C)cc1NC(=O)CN1c2cccc3cccc(c23)S1(=O)=O,–,-27% (inactive)
CCN(C(=O)CSc1ncnc2c1cnn2-c1ccccc1)C1CCS(=O)(=O)C1 (stereo not drawn),–,-22.6% (inactive)
Cc1n[nH]c(=O)c2c(NC(=O)CSc3ccccc3F)oc(C)c12,–,-1.71% (inactive)
N=C(N)SCc1cccc2ccccc12,6.31 µM (active),–
Cc1nccn1CC(=O)N/N=C/c1ccc(O)c(O)c1,–,11.8% (inactive)
CC1(C)C/C(=N/Nc2ccc([N+](=O)[O-])cc2[N+](=O)[O-])C(C)(C)O1,–,-10.5% (inactive)
Cc1ccc(F)cc1NC(=O)CSCc1c(C)noc1C,–,7.86% (inactive)
C[C@@H]1CN([C@@H](C)CO)C(=O)c2cccc(NS(=O)(=O)c3ccc(F)cc3)c2O[C@H]1CN(C)C(=O)NC1CCCCC1,–,-10.1% (inactive)
Cc1ccccc1OCC(=O)Nc1ccc2c(c1)ncn2C,–,-14.5% (inactive)
COC(C/C=C/C(=O)[C@@H](C)OCc1ccccc1)OC,–,-1.38% (inactive)
Nn1c(SCC(=O)Nc2nccs2)nnc1-c1ccco1,–,-1.79% (inactive)
CC(=O)c1ccc(NC(=O)c2sc3nc4n(c(=O)c3c2C)CCCCC4)cc1,11.2 µM (active),–
COc1ccccc1CNC(=O)c1ccc(CS(=O)(=O)c2ccccc2)o1,–,5.83% (inactive)
CCOC(=O)c1ccc(-n2c(C)nc3c(cnn3-c3ccccc3C)c2=O)cc1,–,-2.88% (inactive)
c1ccc(-c2cc(-c3ccccc3)[nH]n2)cc1,–,-23.8% (inactive)
COc1cccc(N(C(=O)C2COc3ccccc3O2)C(C(=O)NC2CCCCC2)c2ccc(O)cc2)c1 (stereo not drawn),–,-7.1% (inactive)
Nc1ccccc1Sc1ccc(C(F)(F)F)cc1[N+](=O)[O-],–,-1.94% (inactive)
CCC(=O)N1CCc2cc(Br)c(S(=O)(=O)NCCN3CCCCC3CC)cc21 (stereo not drawn),–,0.826% (inactive)
CSc1ncccc1C(=O)Nc1ccc2c(c1)OCO2,–,3.31% (inactive)
O=C(CSC1=NS(=O)(=O)c2cc(F)ccc2N1)Nc1ccccc1F,–,0.897% (inactive)
CCOC(=O)C1(Cc2cccc(OC)c2)CCN(C(C)COC)CC1 (stereo not drawn),–,10.8% (inactive)

Compound,Potency,"activity change, negative = inhibition"
O=C(CSc1ncnc2sccc12)NC1CCS(=O)(=O)C1 (stereo not drawn),–,12.8% (inactive)
CCC(=O)c1cn(CCOc2ccccc2OC)c2ccccc12,8.91 µM (active),–
CO[C@@H]1[C@@H](OC(N)=O)[C@@H](O)C(Oc2ccc3c(O)c(NC(=O)c4ccc(O)c(CC=C(C)C)c4)c(=O)oc3c2C)OC1(C)C (stereo partly drawn),–,-10.4% (inactive)
COc1ccc(-n2c(C)nc3c(cnn3-c3ccccc3)c2=O)cc1,11.2 µM (active),–
Cc1cc(C(F)(F)F)nn1-c1nc(-c2ccco2)cc(C(F)(F)F)n1,–,-21.2% (inactive)
OC(c1ccccc1)C(CN1CCOCC1)c1ccccc1 (stereo not drawn),12.6 µM (active),–
O=C(NCCC1=CCCCC1)c1ccc(-n2cncn2)cc1,–,1.61% (inactive)
O=C(NN=CC=Cc1ccccc1)C(O)C(O)C(=O)NN=CC=Cc1ccccc1 (stereo not drawn),–,14.2% (inactive)
O=C(CNS(=O)(=O)c1ccc2c(c1)OCCCO2)N1CCN(c2ccc(F)cc2)CC1,–,-5.91% (inactive)
Cc1cccc(C)c1NC(=O)COC(=O)c1c(C)nn(-c2ccccc2)c1C,–,-29.5% (inactive)
O=C(/C=C/c1ccccc1)c1ccoc1,–,3.26% (inactive)
Cc1ccc(S(=O)(=O)c2ccc(Oc3ccccc3)cc2)cc1,–,-27.1% (inactive)
CCCCNC1(C#N)CCN(Cc2ccccc2)CC1,–,12.6% (inactive)
COC(=O)CCc1sc(Nc2ccc(Br)cc2)nc1-c1ccc(OC)cc1,–,7.69% (inactive)
CN(C(=O)Cn1nnc(-c2ccc(F)cc2)n1)C1CCS(=O)(=O)C1 (stereo not drawn),–,-3.26% (inactive)
CCSc1nnc(NC(=O)c2ccc(C)cc2)s1,–,13.7% (inactive)
CCn1c(/C=N/NC(=O)c2ccc(OC)cc2)nc2ccccc21,17.8 µM (active),–
CCN(CC)S(=O)(=O)c1ccc(Cl)c(NC(=O)c2ccncc2)c1,–,-20.9% (inactive)
O=[N+]([O-])c1cc(C(F)(F)F)ccc1NCCc1ccncc1,–,-0.741% (inactive)
O=C1c2ccccc2C(=O)C1C(=O)C1CC1,–,0.357% (inactive)
N=C1C(c2nc3ccccc3[nH]2)=C(O)CN1NC(=O)c1c[nH]c2ccccc12,–,6.25% (inactive)
CCCCN(CC)CCCNC(=O)CS(=O)(=O)Cc1nc(-c2cccc(OC)c2)oc1C,inactive and 20 µM (active),–
C=CCOc1cccc(C2C(C(=O)c3ccc(C)o3)=C(O)C(=O)N2CCCn2ccnc2)c1 (stereo not drawn),–,12.5% (inactive)
C#CCOCCOCCOCCNc1nc(N2CCN(C(=O)Cn3cc(CCO)nn3)CC2)nc(N2CCN(C(=O)[C@H](CCCCN)n3cc(CCCC)nn3)CC2)n1,–,-0.907% [at 8.37 µM] (inactive)
CSc1nnc(NC(=O)c2nc(S(=O)(=O)Cc3ccc(C)cc3)ncc2Cl)s1,12.6 µM (active),–
Cc1ccc(NC(=O)c2cc3ccccc3o2)cc1,–,-10.5% (inactive)

Compound,Potency,"activity change, negative = inhibition"
CC1=C(C(=O)OCc2ccccc2)C(c2ccc(C(F)(F)F)cc2)NC(=O)N1CCCCCC(=O)O (stereo not drawn),–,14% (inactive)
COc1ccc(-c2nnc(-c3ccc4ccccc4c3)o2)cc1,–,7.69% (inactive)
COc1ccccc1N1CCN(C(=O)Cn2nnc(-c3cccs3)n2)CC1,–,-8.71% (inactive)
CCCc1nnc(SCC(=O)Nc2ccc(C(=O)OCC)cc2)o1,–,10.9% (inactive)
CCOc1ncccc1C(=O)Nc1ccc2c(c1)OCCO2,–,-22.9% (inactive)
CC1=CC(=Cc2sc3ccccc3[n+]2C)C=C(C)O1,5.01 µM (active),–
Fc1ccc2[nH]c3c(N4CCSCC4)ncnc3c2c1,6.31 µM (active),–
CSCCC1NC(=O)N(CC(=O)Nc2cccc(S(=O)(=O)N3CCCCCC3)c2)C1=O (stereo not drawn),11.2 µM (active),–
Cc1nn(C)cc1/C=N/NC(=O)c1sc2ccccc2c1Cl,–,-3.97% (inactive)
COc1cc2nc(Cl)nc(NCCO)c2cc1OC,–,4.09% (inactive)
CC(=O)Oc1ccc(OC(C)=O)c2c1C1C=CC2CC1,–,-24.3% (inactive)
Cc1c(-c2ccccc2)nc(N)c(C#N)c1-c1cccs1,–,17.7% (inactive)
COc1cccc(CSc2nc3nc(C)cc(C)n3n2)c1,–,-14.8% (inactive)
CCCCCCSc1ccc([C@@H]2[C@@H]3C(=O)N(CC)C(=O)[C@@H]3[C@]3(C(=O)OC)CCCCN23)cc1OC,–,5.98% (inactive)
C=CC[C@H](CC(=O)OC(C)(C)C)C(=O)OC[C@H]1CCCN1C(=O)[C@H](CC=C)CC(=O)N(CCO)Cc1ccccc1,–,-2.88% (inactive)
CCN1CCN(C(=O)CSc2ccc(C)cc2)CC1,–,11% (inactive)
COc1ccc(S(=O)(=O)N2CCCCC2)cc1NC(=O)C1CC(=O)N(c2ccc3c(c2)OCCO3)C1 (stereo not drawn),–,-11.2% (inactive)
CCN(C(=O)CSc1ncnc2sccc12)c1c(N)n(Cc2ccccc2)c(=O)[nH]c1=O,–,5.2% (inactive)
CC(C)Cn1c(SCC(=O)Nc2ccc(Cl)cc2F)nc(O)cc1=O,–,30.9% (inactive)
O=C(NCCc1ccccc1)C1CCN(S(=O)(=O)c2ccc(Br)s2)CC1,–,5.95% (inactive)
CCCC(O)(c1ccccc1)C(c1ccccc1)c1ccccn1 (stereo not drawn),–,4.16% (inactive)
O=C(NC1CCCCC1)c1ccc2c(=O)n(CC3CCCO3)c(=O)[nH]c2c1 (stereo not drawn),–,10.9% (inactive)
Nc1ccc(Nc2ccccc2)cc1,–,-12.8% (inactive)
Cc1ccccc1OCC(=O)Nc1ccc(N2CCN(C(=O)C(C)C)CC2)c(Cl)c1,31.6 µM (active),–
CCc1cccc(NC(=O)COC(=O)c2cc(=O)c3ccccc3o2)c1,–,0.189% (inactive)
